# Experimental data from the antibiotic and cytotoxicity screens of Wong et al. (2023).
# About 3,300 (8.5%) of roughly 39,000 compounds were called active. The entries come from a sample that favours actives as a whole.
# Tested on: HepG2
# Assay: cytotoxicity call (relative viability < 0.9)
# Settings: 10 µM
row,Compound,cytotoxicity call
1,O=C(C[C@@H]1CC[C@H]2[C@@H](COC[C@@H](O)CN2C(=O)c2ccccc2)O1)NCCCN1CCOCC1,inactive
2,C[C@@H]1CCCCO[C@H](CN(C)Cc2ccc3c(c2)OCO3)[C@@H](C)CN([C@@H](C)CO)C(=O)c2cc(NC(=O)NC3CCCCC3)ccc2O1,active
3,C[C@@H]1CCCCO[C@H](CN(C)Cc2ccc(C(F)(F)F)cc2)[C@@H](C)CN([C@@H](C)CO)C(=O)c2cc(NC(=O)CCCN(C)C)ccc2O1,active
4,C[C@@H]1CN([C@@H](C)CO)C(=O)c2cc(NC(=O)C3CC3)ccc2O[C@@H]1CN(C)S(=O)(=O)c1cccs1,inactive
5,Cc1cccc(S(=O)(=O)N2C[C@H](O)COC[C@@H]3O[C@@H](CC(=O)NCCCN4CCOCC4)CC[C@H]32)c1,inactive
6,COc1ccc(S(=O)(=O)N(C)C[C@H]2OCCCC[C@H](C)Oc3ccc(NC(=O)C4CCCCC4)cc3C(=O)N([C@H](C)CO)C[C@@H]2C)cc1,active
7,C[C@H]1CN([C@@H](C)CO)C(=O)CCCn2cc(nn2)CO[C@H]1CN(C)S(=O)(=O)c1ccccc1C#N,inactive
8,C[C@@H]1CN([C@@H](C)CO)C(=O)c2cc(NC(=O)Nc3cccc4ccccc34)ccc2O[C@@H](C)CCCCO[C@H]1CN(C)CC1CC1,inactive
9,COc1ccccc1C#Cc1cnc2c(c1)C(=O)N([C@@H](C)CO)C[C@@H](C)[C@H](CN(C)S(=O)(=O)c1cn(C)cn1)O2,active
10,COCC#Cc1cnc2c(c1)C(=O)N([C@H](C)CO)C[C@@H](C)[C@H](CN(C)C(=O)c1cnccn1)O2,inactive
11,C[C@@H]1CN([C@@H](C)CO)C(=O)Cc2cc(N(C)C)ccc2O[C@H]1CN(C)S(=O)(=O)c1ccc(Cl)cc1,inactive
12,Cc1ccc(C(=O)N(CCCN)[C@@H](c2oc3cc(Cl)ccc3c(=O)c2Cc2ccccc2)C(C)C)cc1,active
13,C[C@@H]1CCCCO[C@@H](CN(C)S(=O)(=O)c2ccc(F)cc2)[C@H](C)CN([C@@H](C)CO)C(=O)c2cc(NC(=O)C3CCCCC3)ccc2O1,inactive
14,C[C@H](CO)N1C[C@H](C)[C@H](CN(C)Cc2ccc(-c3ccccc3)cc2)Oc2c(NS(=O)(=O)c3ccccc3)cccc2C1=O,inactive
15,O=C(C[C@H]1C[C@H]2c3cc(NC(=O)Nc4ccc(C(F)(F)F)cc4)ccc3O[C@H]2[C@H](CO)O1)NCCc1ccccc1,inactive
16,COc1ccc(S(=O)(=O)Nc2ccc3c(c2)C(=O)N([C@@H](C)CO)C[C@@H](C)[C@@H](CN(C)S(C)(=O)=O)OCCCC[C@@H](C)O3)cc1,inactive
17,C[C@@H]1CN([C@@H](C)CO)C(=O)c2cccc(NC(=O)Nc3ccc4c(c3)OCO4)c2O[C@@H]1CN(C)Cc1ccc(-c2ccccc2)cc1,active
18,O=c1[nH]c(=O)n(C2CC(O)C(CO)O2)cc1C(F)(F)F (stereo not given),inactive
19,COc1cc(OC)c([C@@H]2c3c(n(C)c(=O)n(C)c3=O)N=C3COC(=O)C32)cc1OC (stereo not given in full),inactive
20,Cc1noc(C)c1S(=O)(=O)Nc1ccc2c(c1)CC(=O)N([C@@H](C)CO)C[C@@H](C)[C@H](CN(C)Cc1ccccc1)O2,inactive
21,Cc1noc(C)c1S(=O)(=O)Nc1cccc2c1O[C@@H](CN(C)C(=O)Nc1ccccc1)[C@@H](C)CN([C@H](C)CO)C2=O,inactive
22,COc1ccc(C(=O)CC(=O)c2ccc(C(C)(C)C)cc2)cc1,inactive
23,C[C@H](CO)N1C[C@H](C)[C@H](CN(C)C(=O)C2CCOCC2)Oc2cc(C#Cc3ccncc3)ccc2S1(=O)=O,inactive
24,Nc1nc(=O)c2nc(CNc3ccc(C(=O)N[C@@H](CCC(=O)O)C(=O)O)cc3)cnc2[nH]1,inactive
25,C[C@@H]1CN([C@@H](C)CO)C(=O)c2cccc(NC(=O)Nc3ccc(C(F)(F)F)cc3)c2O[C@H]1CN(C)Cc1ccc(-c2ccccc2)cc1,inactive
